{"source": "the supplement of paper PMC11417369", "note": "Over roughly 25,000 sequences, “ln(normalized median fluorescence intensity)” has its median near 9.3; the highest 2% begin near 10. The sample as a whole holds a higher share of the highest values than the screen did."}
{"test_system": "PF3D7_0420300 AP2 domain 1 (GST-tagged)", "test": "gcPBM binding intensity (ln(normalized median fluorescence intensity)); higher = stronger DNA binding", "in_short": "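Binding intensity values are the highest Masliner-normalised natural-log median intensity among replicate spots of either probe orientation. The binding step lasted 1 h in 1× PBS with 1% milk, 0.2 mg/ml BSA, 0.5% salmon testes DNA and 0.03% Triton X-100, using GST-tagged P. falciparum DNA-binding domains expressed in E. coli on an Agilent 4 × 180k array of primer-extended double-stranded 36-bp intergenic genomic probes plus negative controls. Alexa488 anti-GST antibody and a 488 nm scan detected bound protein.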"}
{"sequence": "TATACGTATACCTATACACACATATATATATATATA [CACACA_site1273]", "gcPBM binding intensity (ln)": 9.49}
{"sequence": "TTTATATAACAACAAAATGGAAATATATATGTATGT [TGCATGCA_negctrl_site98]", "gcPBM binding intensity (ln)": 9.53}
{"sequence": "GTTTATATATTATAAAGTACATATGAATTTAATAAT [XGTACX_site3601]", "gcPBM binding intensity (ln)": 9.01}
{"sequence": "GGGAAAATAAATAAAGTGCAGATATTAAAAGTTGTA", "gcPBM binding intensity (ln)": 9.41}
{"sequence": "TTTCGTAAAATGAAATGTACTCAAAAGTAAATATAA [XGTACX_site214]", "gcPBM binding intensity (ln)": 9.03}
{"sequence": "CACTAAAATAGACACACACACACACGGATATAAATA [CACACA_site7873]", "gcPBM binding intensity (ln)": 10.3}
{"sequence": "TTTTTTTTTTTTTTTTGTACATAATAAATGTTCTTA [XGTACX_site6754]", "gcPBM binding intensity (ln)": 8.64}
{"sequence": "GTAAGAAACAGACACACACACATATAAATATAAATA [CACACA_site6515]", "gcPBM binding intensity (ln)": 10.1}
{"sequence": "ATAATTTGGAAACACACACACACACCCACATATATA [CACACA_site2286]", "gcPBM binding intensity (ln)": 10.3}
{"sequence": "ATTGCATATAATGGCACACATAAATCCATAATATAT [CACACA_site297]", "gcPBM binding intensity (ln)": 9.29}
{"sequence": "AACTTGTATATATACACACACACACTGTCTTTTTTT [CACACA_site1963]", "gcPBM binding intensity (ln)": 10.2}
{"sequence": "TACATAATACATATAACACACACAATTATACATAAA [CACACA_site9060]", "gcPBM binding intensity (ln)": 10}
{"sequence": "TAGTATAATATGAACACACACACACCGACAAAAAAA [CACACA_site5151]", "gcPBM binding intensity (ln)": 9.99}
{"sequence": "TAACACATAAATAAATATATACATATATATAAAATA [CACACA_negctrl_site375]", "gcPBM binding intensity (ln)": 9.36}
{"sequence": "AAAAAAAAAAAACACACACACACATACAAAATATAT [CACACA_site1448]", "gcPBM binding intensity (ln)": 10.3}
{"sequence": "TACACGCATAGACACACACACACACGCATATAAATA [CACACA_site6446]", "gcPBM binding intensity (ln)": 10.3}
{"sequence": "CAATCAAATGGACACACACACACCTAAACATAAAAG [CACACA_site5524]", "gcPBM binding intensity (ln)": 10.2}
{"sequence": "GATAGAAAAAAATAATGTACACACACATATATGTTT [XGTACX_site392]", "gcPBM binding intensity (ln)": 9.72}
{"sequence": "ATATGACTGTTCATTTGTACGTATAATTATATACGT [XGTACX_site3372]", "gcPBM binding intensity (ln)": 9.33}
{"sequence": "ATGGTAGTGATTAAAAGTACACGTAATTGTAAAAAT [XGTACX_site387]", "gcPBM binding intensity (ln)": 9.45}
{"sequence": "GCATATGTTCAGCGTTGTACATAAAAAAAAACATAT [XGTACX_site5974]", "gcPBM binding intensity (ln)": 9.07}
{"sequence": "TATATACATAGACACCCACACACAAAAAAAAAAAAA [CACACA_site8186]", "gcPBM binding intensity (ln)": 9.75}
{"sequence": "AAAAAAAAAAGACACACACACACACGCATATACATA [CACACA_site7289]", "gcPBM binding intensity (ln)": 10.2}
{"sequence": "TATAATCCATAAGAAGCACACACATATATATATATT [CACACA_site8394]", "gcPBM binding intensity (ln)": 9.76}
{"sequence": "TTTATGGATGTGTATGCATGCCTAAATAAATATATG [TGCATGCA_site916]", "gcPBM binding intensity (ln)": 9.1}
{"sequence": "CATACACCCATACATACACACATACATATATATATA [CACACA_site8591]", "gcPBM binding intensity (ln)": 9.7}
{"sequence": "ATTACATACACGCGCACACACAAAAAAAAAAAAAAA [CACACA_site1334]", "gcPBM binding intensity (ln)": 9.57}
{"sequence": "ATAAAAACATAAAAATGTACATATATATATATATAT [XGTACX_site7165]", "gcPBM binding intensity (ln)": 9.23}
{"sequence": "AAAAAAAAGAAACACACACACATACACATAAATATA [CACACA_site3807]", "gcPBM binding intensity (ln)": 10.1}
{"sequence": "TTTTTTTTTCAAGAGGTGCGTGTATTTTAACAAAAA", "gcPBM binding intensity (ln)": 9.03}
{"sequence": "TGATATTTTTCCATAGTGCAAAATATAGTAATGTAT", "gcPBM binding intensity (ln)": 9.11}
{"sequence": "TTAAAACCAAAACACAGTACATATATATATATATAT [XGTACX_site5668]", "gcPBM binding intensity (ln)": 9.4}
{"sequence": "TATATATTTCATAATACACACGAAAAAAAAAAAAAA [CACACA_site8972]", "gcPBM binding intensity (ln)": 9.31}
{"sequence": "ATATTATATATATACACACACACATGCATGCACATA [CACACA_site7917]", "gcPBM binding intensity (ln)": 10.1}
{"sequence": "ACAAAAAAAAACGTGGTGCATTAATAATATTGTATA [GTGCAC_site9469]", "gcPBM binding intensity (ln)": 9.43}
{"sequence": "CATACATACAGACACACACACATATAAATACATACA [CACACA_site6533]", "gcPBM binding intensity (ln)": 10}
{"sequence": "AATTCTTTCATATATTGTACGTATTCCCATAAAATA [XGTACX_site5923]", "gcPBM binding intensity (ln)": 9.36}
{"sequence": "TGTGCCCAAAATTATGCACACACCTAAAATTAATTT [CACACA_site2914]", "gcPBM binding intensity (ln)": 9.42}
{"sequence": "ACCGTGGGAAGACACACACACACACCCACATATATA [CACACA_site333]", "gcPBM binding intensity (ln)": 10.2}
{"sequence": "AAGACACAAAAACACACACACATACATACATACATA [CACACA_site454]", "gcPBM binding intensity (ln)": 9.91}
{"sequence": "AGAATGGTTTATAAAGGTACGTAATTTTTAATTTTA [XGTACX_site383]", "gcPBM binding intensity (ln)": 9.06}
{"sequence": "CATAAAAATTGAAGCACACACACAAAAGAAATACAA [CACACA_site1112]", "gcPBM binding intensity (ln)": 10.2}
{"sequence": "TAATAAATAGGACACACACACATATATATATATTAT [CACACA_site4891]", "gcPBM binding intensity (ln)": 10.1}
{"sequence": "TAATTTCTTATGTATTGTACAAATAATGTATGATAT [XGTACX_site270]", "gcPBM binding intensity (ln)": 9.2}
